# Measured values as given in the supplement of paper PMC12632987.
# In all, about 2,300 sequences were measured (“median log2 fold change of GCK-ALFA target abundance (FLAG IP / Myc IP barcode read proportion)”: median about 0.095, lowest 2% from about -0.47 on). Shown is part of a subset that was picked to be rich in the lowest values.
# B1: LC3A_45_1977 (protein)
# chain: MAEATLDVLVPRELAEAALEALKRGAERLLEERGPGVEVDLEALEESYRATRDEEEVLLTVRIRAPTRQEALDLADELVEELERELGRPVAAAISVEELP
# B2: LC3A_59_2019 (protein)
# chain: MEEIEEYREKLREAIDNIDEFVEIVREGLEKFKDDKEKVEALLEEVMEVIVEELGADPEEAEKVLKRMKEIFKTEKDKEKAIELVVDEIRDLLLLTPIEE
# B3: LC3A_3_1859 (protein)
# chain: MEEIKKEIIELLKSLGRSEEVIEAAERLANLLIERGYKEALETLLEELKKLKDVSDEILLAMFEDLIEALETEDLSEEELIERIEEEARIALNDQEIEEL
# B4: LC3A_17_549 (protein)
# chain: MEEIKKELEKLLKELEALVKELEKYDPEAAKKLKKKLKEAKKLLEEGKLKEAAETLAEAARELANKLDELEPKHGNEASVLAMEASGLELEAIGLLLKLE
# B5: LC3A_3_1857 (protein)
# chain: MEEIKKEILELLKKLGRSEETIKAAEELADALIKRGYKKALEKLLEELKKLKNASDELLLDMFKELLAALENEKLNEEELIKKIEEEAKIVKNEQEIIEL
# B6: LC3A_147_450 (protein)
# chain: VLYEITVDILFKNDPELAEEVEEEIKEIAEKYGGEVEVEREVEQETPTTTLYFVRVTIKFEDEEKALEAEQEISELLDETAKKHPEKFVGAMISIEKIEE
# B7: LC3A_28_755 (protein)
# chain: ADIEGTIKEAIERAKKAKEEGKEEVIEITVPAGATQADIDKVIEGMEEIAEINKDMKRTTILVNVEAGVAQENLDKLIDAGEEIEEKYPNVTVIFALDEE
# B8: LC3A_28_1202 (protein)
# chain: SATKAAADAALAEAKALLAAGEEGVVELVVEGKITEEETQYVIDKLEEIAELAAKSGKISIVLDISGEVPEEHQQKLIDKADELEKKYPNVNIIVALEER
# B9: LC3A_3_1805 (protein)
# chain: ADERIEALLEELRAAGASEETIAAAREVLTLLRERGYLEALETLIEGLRELLDAPDELRLDLLEDVLEYLETNDASEEEVTEFIKEEIRLARSESEIEEL
# B10: LC3A_28_1235 (protein)
# chain: NAVEKQIEAAKAEVEAAVAAGEEALVELTVTKETTEEDVEKIIKAMEEIAALAATLPALTIIIDVERGVKQEHIDKLADAADAIEAKYPNVTVIIALEEE
# B11: LC3A_17_590 (protein)
# chain: SEEIREELEELLKELKELIKEAKKLGIPEAKEVEKLLKEAEKALKEGKLREAAELLREAADLLADALEEIEEELGSKASVLEMEANGLALRAEGILLKLE
# B12: LC3A_17_592 (protein)
# chain: SEEIKKEIEELLKELKKLIKKMKELGIPEAKEIEKLLKEAEKALKEGDLKKAAELLAKAADLAADALEEKEEELGSEASVLEMEANGLELRAIGILLKLD
# B13: LC3A_28_956 (protein)
# chain: SALEEALKKAIEEAKKAAEKGEPAVITIKVPGDADEEDIEKVIEALREIAEILKDVKGAAIIVDVDGKVKQEHIDKIAEEAERIEKEYPNVTVIIALDEE
# B14: LC3A_3_1793 (protein)
# chain: AQARIDALLAELRAAGKSDETLAAVRAAATALADRGYEEALATFIEELRELIDAPDEILLDLAEEVLRLIEEEDLDEEELTERIKELAELARNEAEIIEL
# B15: LC3A_free_8_2441 (protein)
# chain: SNQELVDAALKLLDELEEEIEKKAKELGLDETDIGLLLLEVGSAISEVISLSDASPEEILKATKEDLEEIIKLAEEINKELAKIVKEKAEKILKELEKLL
# B16: LC3A_28_693 (protein)
# chain: SAIDKQIAAARAEADAAIAAGEEATLTITVTADTTQADVDRIMAAIEEIAARMAASAKLNIIIDVEAGVPQEHLDRLADFGDALAARYPNVNIIIALDED
# B17: LC3A_free_39_2217 (protein)
# chain: SMEEIEKLIKEIAEEGGIDYEYVKKKIEEIKEVAGLSDEQILELVKAILEAVKAGADAKEILERILKLAKELKEEGKSPEEIAKELLEEIEDFRNLIPLD
# B18: LC3A_free_39_2214 (protein)
# chain: SEEELEELIKEVAKESGLDYEYIKKKIEEIKEIAGLSLEQMKELVKAILEAVKAGADAEEILKRILALAKELKAAGKSPEEIAEALIEEAEDFRNLIPLD
# B19: LC3A_free_39_2288 (protein)
# chain: SMEELEKAVKRLAELLDKIEGVTEEEKQTILEAAKKSLETAKAILEALETIEKDGGDVAEAAKRIAAKIKELEAAGKSLEEMTEEIIALTKDLVNLIPID
# B20: LC3A_3_1447 (protein)
# chain: AEELREEALELLRERGASPETIAAAEELFDALIEKGYLEAMELVLEFLKEVKDASDEFLLETFKDLLELVLTSDDSPEEMKKKIEEELSAFRSELEIEEL
# B21: LC3A_3_1892 (protein)
# chain: LEERVEETVERLKEAGASEETIELFLEAAELLLERGYYEALETLIDEVEELIDLPDEILLDFLEEVLEVLETEDLSEEELIERIKELARLAKNEGEIEEL
# B22: LC3A_3_1891 (protein)
# chain: LEERIERTEELLREKGASEETIELFRKVMELLKARGYEEALKTLIEEVEELADLPDEILLDFLEEVLEVLETEDLSEEELIKKIKELARLARNEGEIIEL
# B23: LC3A_3_1875 (protein)
# chain: MDEKIEETIELLKEAGASEETIEKFEEVAELLKERGYEEALETLIEEVKKLAGTSDEILLDFLEEVLEVLKTKDLSEEELIEEIKRIARLALNEAEIIEL
# B24: LC3A_28_685 (protein)
# chain: SKTEEDLKKALEEAEEALKKGEPTVVRINVYGDVTEEELEKVLKALEEIAKILNKIPGSAIIVDIDADVDEEFEDKIIDKAEELEKKYPNVTIIIALEER
# B25: LC3A_28_1013 (protein)
# chain: MSIVEETKKKIEEALKEAEKGEDAYLEVEITSEATQEEVEEVLELIEKAAKEVSKLPNVKLYVVIYDDSNQENHQLIVDAADRIEEKYPNVHVIVAYDDE
# B26: LC3A_45_1937 (protein)
# chain: MYLATIDLIVPRELAEEALALAEEIARELEEENDGKVEVDLETLRESYEATRDEEDVLLVVKIYAETEELALDVADRLVDRLRAALGPRVAAIISVEEVP
# B27: LC3A_free_46_2420 (protein)
# chain: MTLDIDIDVLAKTEETAKAVAKELTKTLEDTAKELGVKVEIKVEIEKLEDGTYYVHIDATFTGVTEEQAQQIEDKVIDKVEELEKKYPEILGSIISSELE
# B28: LC3A_free_26_2152 (protein)
# chain: DIFIDLVELDKAIELLEKALKLLEEDKNASEELKKLVKEALKKAEEMTLESLEEAKKLVEEALKLLEKDKSLSEEKKKELKKLLEEALKLLEKNIEIAKS
# B29: LC3A_28_1030 (protein)
# chain: AALKAAAAAALAEARAQFEAGEEAVVTLDVGDVPTAEAKAVVTAFLAELRALSAEYGGRKVSVVINYDGDQATLDAIIDAAEAAEAEDPNLTVIIAYADN
# Molecular target: MAP1LC3A, Q9H492
# Assay: median log2 fold change of GCK-ALFA target abundance (FLAG IP / Myc IP barcode read proportion) (log2 ratio); each designed protein is fused to an ALFA-tag nanobody in HEK293 cells to bring the named protein to FLAG-tagged glucokinase (GCK); Myc marks an untargeted standard; higher = target protein stabilised (more abundant)
# Settings: target protein: 3xFLAG-MCP-GCK-ALFA reporter; HEK293 landing pad (RPLP)
# Experimental: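 LABEL-seq trans screen in HEK293 landing-pad cells. Each de novo designed 100-aa effector handle, binding the indicated effector (E3 ligase, DUB or autophagy protein), is fused to a constant NbALFA target handle and induced with 2 ug/mL doxycycline. A FLAG-MCP-GCK-ALFA target and a Myc-MCP standard reporter were transfected, and after 48 h circRNA barcodes were recovered by anti-FLAG and anti-Myc IP and sequenced. The value is the median across barcodes (at least 3 per design) of log2(FLAG/Myc read-proportion ratio), with the two transfection replicates pooled. Negative values mean degradation and positive values mean stabilisation of the target.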
row,Binder,median log2 fold change
1,B1,0.107
2,B2,-0.514
3,B3,0.169
4,B4,0.207
5,B5,0.117
6,B6,-0.716
7,B7,-0.196
8,B8,-0.206
9,B9,-0.0069
10,B10,0.0727
11,B11,0.0276
12,B12,-0.636
13,B13,-0.0851
14,B14,0.139
15,B15,0.0457
16,B16,0.211
17,B17,-0.012
18,B18,-0.832
19,B19,0.326
20,B20,0.173
21,B21,-0.691
22,B22,-0.0314
23,B23,0.289
24,B24,-0.264
25,B25,-0.261
26,B26,-0.359
27,B27,-0.177
28,B28,0.192
29,B29,-0.268
